Measured values reported in PubChem BioAssay (Tox21).
Inconclusive results are not listed. Active and inactive are the calls of the source. Unless noted, calls follow the shape of the dose curve; as a rule, active = well fitted curve in the direction sought with a large enough effect in the repeat runs; inconclusive = weak or mixed curves; inactive = no such curve, though single readings can be large; an effect the other way counts as inactive or inconclusive.

Key:
[1] = qHTS assay to identify small molecule agonists of the peroxisome proliferator-activated receptor delta (PPARd) signaling pathway - cell viability counter screen (AID 743211); also: nearly all actives have a fitted effect of over 55% in size
Method in brief: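 Luminescent ATP viability assay (CellTiter-Glo, 30 min RT) in UAS-bla HEK293H cells carrying the PPAR delta reporter construct, 3000 cells/well, after a 17 h compound treatment at 37 C.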

[2] = molecular target: Peroxisome proliferator-activated receptor delta (Homo sapiens) (UniProt Q03181); experiment: qHTS assay to identify small molecule agonists of the peroxisome proliferator-activated receptor delta (PPARd) signaling pathway (AID 743212; calls by dose curve)
Sequence of Peroxisome proliferator-activated receptor delta (Homo sapiens) (Q03181 whole entry, looked up): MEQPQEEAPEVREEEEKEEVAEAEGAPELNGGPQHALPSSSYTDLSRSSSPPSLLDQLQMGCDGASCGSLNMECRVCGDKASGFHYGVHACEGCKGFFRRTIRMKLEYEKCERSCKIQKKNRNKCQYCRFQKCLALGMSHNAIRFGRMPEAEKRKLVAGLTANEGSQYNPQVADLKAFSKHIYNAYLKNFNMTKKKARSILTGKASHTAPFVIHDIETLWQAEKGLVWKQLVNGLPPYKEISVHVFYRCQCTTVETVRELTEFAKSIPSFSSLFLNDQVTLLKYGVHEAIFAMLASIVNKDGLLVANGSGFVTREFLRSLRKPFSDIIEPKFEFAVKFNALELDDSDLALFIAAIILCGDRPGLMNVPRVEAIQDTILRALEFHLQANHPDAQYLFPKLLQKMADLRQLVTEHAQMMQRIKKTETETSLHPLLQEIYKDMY
Method in brief: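 HEK293H UAS-bla reporter cells, human PPARd system; compounds delivered in DMSO after 5 h plating, then at 37 C. Beta-lactamase FRET read, 2 h RT substrate step.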

[3] = qHTS assay to identify small molecule antagonists of the peroxisome proliferator-activated receptor delta (PPARd) signaling pathway - cell viability counter screen (AID 743213); also: nearly all actives have a fitted effect of over 50% in size
Method in brief: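 HEK293H cells with the PPARd UAS-bla reporter, co-treated 17 h at 37 C with compounds and L165041 (300 nM final), were lysed with CellTiter-Glo. Luminescence indicated viable cell content.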

[4] = molecular target: Peroxisome proliferator-activated receptor delta (Homo sapiens) (UniProt Q03181); experiment: qHTS assay to identify small molecule antagonists of the peroxisome proliferator-activated receptor delta (PPARd) signaling pathway (AID 743215; active = well fitted inhibition curve with a large enough effect in the signal ratio in the repeat runs, not every such curve was filed as active; the % refers to the signal ratio;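 also: cells stimulated with agonist L165041 at 300 nM final during compound exposure; series mostly up to about 62 µM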)
Method in brief: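 PPARd-bla HEK293H cells (UAS-bla reporter) preincubated 5 h, then given compound plus 300 nM final L165041 agonist for 17 h at 37 C. Beta-lactamase activity read by LiveBLAzer B/G FRET substrate fluorescence after 2 h at room temperature.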

[5] = qHTS assay to identify small molecule agonists of the farnesoid-X-receptor (FXR) signaling pathway - cell viability counter screen (AID 743218); also: nearly all actives have a fitted effect of over 45% in size
Method in brief: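 FXR-UAS-bla HEK 293T cells exposed to compounds for 16 h at 37C. Cytotoxicity read in the same wells by CellTiter-Glo luminescence after 30 min at room temperature, following the beta-lactamase FRET read.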

[6] = molecular target: Vitamin D3 receptor (Homo sapiens) (UniProt P11473); experiment: qHTS assay to identify small molecule agonists of the vitamin D receptor (VDR) signaling pathway (AID 743222; calls by dose curve)
Sequence of Vitamin D3 receptor (Homo sapiens) (P11473 whole entry, looked up): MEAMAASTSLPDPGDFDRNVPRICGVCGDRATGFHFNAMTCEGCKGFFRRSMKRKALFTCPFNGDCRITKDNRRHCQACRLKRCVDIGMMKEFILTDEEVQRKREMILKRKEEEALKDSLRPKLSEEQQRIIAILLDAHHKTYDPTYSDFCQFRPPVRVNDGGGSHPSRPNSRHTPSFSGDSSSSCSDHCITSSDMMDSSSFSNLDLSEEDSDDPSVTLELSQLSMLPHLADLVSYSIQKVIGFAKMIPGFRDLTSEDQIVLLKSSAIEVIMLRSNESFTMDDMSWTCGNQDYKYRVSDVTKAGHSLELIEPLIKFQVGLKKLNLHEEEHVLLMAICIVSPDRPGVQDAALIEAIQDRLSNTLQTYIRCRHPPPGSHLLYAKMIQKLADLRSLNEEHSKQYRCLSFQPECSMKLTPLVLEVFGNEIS
Method in brief: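 VDR-bla cells plated 4 h at 37 C, then exposed to compounds for 16 h at 37 C. Beta-lactamase reporter activity measured by fluorescence after 2 h room-temperature loading with LiveBLAzer B/G FRET substrate.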

[7] = molecular target: Vitamin D3 receptor (Homo sapiens) (UniProt P11473); experiment: qHTS assay to identify small molecule antagonists of the vitamin D receptor (VDR) signaling pathway (AID 743223; active = well fitted inhibition curve with a large enough effect in the signal ratio in the repeat runs, not every such curve was filed as active; the % refers to the signal ratio)
Method in brief: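 Agonist 1alpha,25-dihydroxyvitamin D3 (3 nM in well) was added with each compound to VDR-bla cells preincubated 4 h. Cells stood 16 h at 37C, then FRET substrate 2 h at room temperature; fluorescence intensity recorded.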

[8] = qHTS assay to identify small molecule antagonists of the farnesoid-X-receptor (FXR) signaling pathway - cell viability counter screen (AID 743221; active = well fitted cell-killing curve with a large enough effect in the repeat runs, not every such curve was filed as active; also: nearly all actives have a fitted effect of over 50% in size)
Method in brief: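 In GeneBLAzer FXR-UAS-bla HEK 293T cells stimulated with 50 uM chenodeoxycholic acid (final), compounds acted for 16 h at 37 C. Viability was assessed afterwards by CellTiter-Glo luminescence.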

[9] = molecular target: Bile acid receptor (Homo sapiens) (UniProt Q96RI1); experiment: qHTS assay to identify small molecule antagonists of the farnesoid-X-receptor (FXR) signaling pathway (AID 743217; active = well fitted inhibition curve with a large enough effect in the signal ratio in the repeat runs, not every such curve was filed as active; the % refers to the signal ratio)
Sequence of Bile acid receptor (Homo sapiens) (Q96RI1 whole entry, looked up): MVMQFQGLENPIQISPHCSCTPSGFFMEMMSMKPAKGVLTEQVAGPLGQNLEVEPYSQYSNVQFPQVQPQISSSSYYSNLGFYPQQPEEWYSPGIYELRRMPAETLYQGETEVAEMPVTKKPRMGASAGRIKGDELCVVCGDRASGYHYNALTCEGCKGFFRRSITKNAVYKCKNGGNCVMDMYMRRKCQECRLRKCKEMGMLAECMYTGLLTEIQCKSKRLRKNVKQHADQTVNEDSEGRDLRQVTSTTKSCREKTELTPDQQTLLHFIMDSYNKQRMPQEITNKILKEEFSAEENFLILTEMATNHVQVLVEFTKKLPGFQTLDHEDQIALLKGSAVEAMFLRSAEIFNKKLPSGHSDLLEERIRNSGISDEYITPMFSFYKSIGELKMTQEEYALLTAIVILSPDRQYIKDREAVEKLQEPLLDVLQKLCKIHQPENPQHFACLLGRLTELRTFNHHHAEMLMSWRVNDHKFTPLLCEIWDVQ
Method in brief: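 FXR-UAS-bla HEK 293T cells (beta-lactamase reporter) given compound plus chenodeoxycholic acid (50 uM final), 16 h at 37C. LiveBLAzer B/G FRET substrate added for 2 h at room temperature; fluorescence read.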

[10] = molecular target: Bile acid receptor (Homo sapiens) (UniProt Q96RI1); experiment: qHTS assay to identify small molecule agonists of the farnesoid-X-receptor (FXR) signaling pathway (AID 743220; active = well fitted activation curve with a large enough effect in the signal ratio in the repeat runs, not every such curve was filed as active; the % refers to the signal ratio; also: potency is read from the fitted curve at half-maximal effect)
Method in brief: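 Beta-lactamase reporter under UAS control in GeneBLAzer FXR HEK 293T cells (5000/well) measured with LiveBLAzer FRET substrate after 2 h at room temperature. Compound exposure lasted 16 h at 37C.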
% is scaled to controls: 0 for no effect and ±100 for the full control effect.

CC(C)c1ccc(C#N)cc1
inactive: Potency [1] | outcome [2] | Potency [3] | Potency [4] | Potency [5] | outcome [6] | outcome [7]

CCCCCCCCCCCCCCCCCC(=O)OCC(CC)CCCC (configuration not stated)
inactive: Potency [1] | outcome [2] | Potency [3] | Potency [4] | Potency [5] | outcome [6] | outcome [7]

CCN(CC)C(=O)/C(C#N)=C/c1cc(O)c(O)c([N+](=O)[O-])c1
inactive: Potency [1] | outcome [2] | Potency [3] | Potency [5] | Potency [8]

CC1CCC(C(C)CS)CC1S (configuration not stated)
inactive: Potency [1] | outcome [2] | Potency [3] | Potency [5]

CC(=O)OCC1=C(C(=O)O)N2C(=O)[C@@H](NC(=O)CSc3ccncc3)[C@H]2SC1
inactive: Potency [1] | outcome [2] | Potency [3] | outcome [9] | Potency [5] | Potency [8]

CCC(CO)(CO)[N+](=O)[O-]
inactive: Potency [1] | outcome [2] | Potency [3] | outcome [9] | Potency [5] | Potency [10] | outcome [6] | outcome [7]

COc1cc(S(=O)(=O)Nc2ccccc2)c(OC)cc1N
inactive: Potency [1] | outcome [2] | Potency [3] | outcome [9] | Potency [5] | Potency [10] | Potency [8] | outcome [6]

c1ccc(CCCc2ccncc2)cc1
active: Potency [10] 49 µM
inactive: Potency [1] | outcome [2] | Potency [3] | Potency [5]

CC(=O)NCCO
inactive: Potency [1] | outcome [2] | Potency [3] | Potency [5] | Potency [8]

CCCCCCCC(=O)OCCCCCC
inactive: Potency [1] | outcome [2] | Potency [3] | Potency [4] | Potency [10]

C=CC(=O)NC(C)C
inactive: Potency [1] | outcome [2] | Potency [3] | outcome [9] | Potency [5] | Potency [10] | Potency [8] | outcome [6]

CC(C)(C)S
inactive: Potency [1] | outcome [2] | Potency [3] | outcome [9] | Potency [5] | Potency [10] | Potency [8]

Cc1ccc(N(CCO)CCO)cc1
inactive: Potency [1] | outcome [2] | Potency [3] | outcome [9] | Potency [5] | Potency [10] | Potency [8] | outcome [6]

CC1CCCC(=O)C1=O (configuration not stated)
inactive: Potency [1] | outcome [2] | Potency [3] | Potency [4] | Potency [5] | outcome [6] | outcome [7]

CC(C)(C)C1(CCc2ccc(Cl)cc2)CO1 (configuration not stated)
inactive: Potency [1] | outcome [2] | Potency [3] | outcome [9] | Potency [5] | Potency [10] | Potency [8] | outcome [6] | outcome [7]

CCN(CC)CC(=O)Nc1c(C)cccc1C(=O)OC
inactive: Potency [1] | outcome [2] | Potency [3] | Potency [4] | Potency [8]

CN1C(CSCC(F)(F)F)Nc2cc(Cl)c(S(N)(=O)=O)cc2S1(=O)=O (configuration not stated)
inactive: Potency [1] | outcome [2] | Potency [3] | Potency [5] | Potency [8]

CCc1ccc(C)cc1
inactive: Potency [1] | outcome [2] | Potency [3] | outcome [9] | Potency [5] | Potency [10] | Potency [8] | outcome [6] | outcome [7]

COC(=O)c1sccc1S(N)(=O)=O
inactive: Potency [1] | outcome [2] | Potency [3] | outcome [9] | Potency [5] | Potency [10] | Potency [8] | outcome [6] | outcome [7]

CCCCOCCOC(=O)c1cccnc1
inactive: Potency [1] | outcome [2] | Potency [3] | Potency [4] | Potency [8]

CCCCCCCCCCCCCOC(=O)CCSCCC(=O)OCCCCCCCCCCCCC
inactive: Potency [1] | outcome [2] | Potency [3] | outcome [9] | Potency [5] | Potency [10] | outcome [6] | outcome [7]

O=C(O)CCC(=O)c1ccc(-c2ccccc2)cc1
inactive: Potency [1] | outcome [2] | Potency [3] | outcome [9] | Potency [5] | Potency [10] | Potency [8] | outcome [6] | outcome [7]

C1=CCC2CC=CC2C1 (configuration not stated)
inactive: Potency [1] | outcome [2] | Potency [3] | outcome [9] | Potency [5] | Potency [10] | Potency [8] | outcome [6] | outcome [7]

COc1ccc(N)c([N+](=O)[O-])c1
inactive: Potency [1] | outcome [2] | Potency [3] | outcome [9] | Potency [10] | outcome [6]

Cc1c[nH]c2ccccc12
inactive: Potency [1] | outcome [2] | Potency [3] | Potency [5] | Potency [8]

O=C(CCS)OCC(COC(=O)CCS)(COC(=O)CCS)COC(=O)CCS
inactive: Potency [1] | outcome [2] | Potency [3] | outcome [9] | Potency [5] | Potency [10] | Potency [8] | outcome [6] | outcome [7]

CCCCOC(=O)CCCCC(=O)OCCCC
inactive: Potency [1] | outcome [2] | Potency [3] | Potency [4] | Potency [5] | outcome [6] | outcome [7]

O=C(Oc1ccccc1)c1ccc2ccccc2c1O
inactive: Potency [1] | outcome [2] | Potency [3] | Potency [4] | Potency [5] | outcome [6] | outcome [7]

CC(CCc1ccc(O)cc1)NCCc1ccc(O)c(O)c1 (configuration not stated)
inactive: Potency [1] | outcome [2] | Potency [4] | outcome [9] | Potency [5] | Potency [10] | Potency [8]

CC(=O)OCCC1CCCCC1
inactive: Potency [1] | outcome [2] | Potency [3] | Potency [5] | Potency [8] | outcome [6]

Nc1ccc(N=Nc2ccc(N)cc2)cc1
inactive: Potency [1] | outcome [2] | Potency [4] | Potency [5] | Potency [8] | outcome [6] | outcome [7]

Nc1nc2ccc(OC(F)(F)F)cc2s1
inactive: Potency [1] | outcome [2] | Potency [4] | Potency [8] | outcome [6]

CC1=CC[C@@H]2C[C@H]1C2(C)C
inactive: activity change, negative = cytotoxicity [1] -15.6% [at 13.2 µM] | activation [2] 0.18% [at 13.2 µM] | viability change, negative = cytotoxic [3] -2.53% [at 13.7 µM] | viability change, negative = cytotoxic [5] 17.4% [at 13.2 µM] | activation [6] -15.3% [at 13.4 µM]
